Measured values from PMC11006913.
Numbering of substitutions follows the chain as printed.

Columns and labels:
Assay in all cases: PBM; 200 nM protein, PBS
Details in all cases: dsDNA, one strand shown
NKX2-5 [1] = molecular target: NKX2-5 (Homo sapiens, UniProt P52952 125-210, R139K)
SHOX = SHOX (Homo sapiens, UniProt O15266 103-189)
NKX2-5 [2] = molecular target: NKX2-5 (Homo sapiens, UniProt P52952 125-210)
HOXB4 [3] = molecular target: HOXB4 (Homo sapiens, UniProt P17483 148-234)
HOXB4 [4] = molecular target: HOXB4 (Homo sapiens, UniProt P17483 148-234, V174I)
NKX2-4 [5] = molecular target: T1, NKX2-4 (Homo sapiens, UniProt Q9H2Z4 175-261, P217L)
T1 sequence: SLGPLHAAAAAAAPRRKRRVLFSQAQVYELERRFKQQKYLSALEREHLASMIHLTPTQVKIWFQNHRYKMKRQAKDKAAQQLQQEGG

VENTX [6] = molecular target: T2, VENTX (Homo sapiens, UniProt O95231 78-163, R121Q)
T2 sequence: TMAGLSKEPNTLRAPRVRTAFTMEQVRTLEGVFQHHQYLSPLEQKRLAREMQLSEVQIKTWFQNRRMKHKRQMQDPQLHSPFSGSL

VENTX [7] = molecular target: T3, VENTX (Homo sapiens, UniProt O95231 78-163)
T3 sequence: T2 sequence with Q44R

NKX2-4 [8] = molecular target: T4, NKX2-4 (Homo sapiens, UniProt Q9H2Z4 175-261, T231S)
T4 sequence: T1 sequence with L43P, T57S

VENTX [9] = molecular target: T5, VENTX (Homo sapiens, UniProt O95231 78-163, Y115F)
T5 sequence: T2 sequence with Y38F, Q44R

NKX2-4 [10] = molecular target: T6, NKX2-4 (Homo sapiens, UniProt Q9H2Z4 175-261)
T6 sequence: T1 sequence with L43P

NKX2-6 [11] = molecular target: T7, NKX2-6 (Homo sapiens, UniProt A6NCS4 118-204, R150C)
T7 sequence: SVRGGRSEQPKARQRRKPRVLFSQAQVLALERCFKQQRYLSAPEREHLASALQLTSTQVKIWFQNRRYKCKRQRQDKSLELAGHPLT

NKX2-6 [12] = molecular target: T8, NKX2-6 (Homo sapiens, UniProt A6NCS4 118-204)
T8 sequence: T7 sequence with C33R

NKX2-4 [13] = molecular target: T9, NKX2-4 (Homo sapiens, UniProt Q9H2Z4 175-261, R246Q)
T9 sequence: T1 sequence with L43P, R72Q

NKX2-6 [14] = molecular target: T10, NKX2-6 (Homo sapiens, UniProt A6NCS4 118-204, F151L)
T10 sequence: T7 sequence with C33R, F34L

NKX3-2 [15] = molecular target: NKX3-2 (Homo sapiens, UniProt P78367 192-278, P234S)
NKX3-2 [16] = molecular target: NKX3-2 (Homo sapiens, UniProt P78367 192-278)
ALX1 [17] = molecular target: ALX1 (Homo sapiens, UniProt Q15699 118-204, L144V)
ALX1 [18] = molecular target: ALX1 (Homo sapiens, UniProt Q15699 118-204, L144R)
ALX1 [19] = molecular target: ALX1 (Homo sapiens, UniProt Q15699 118-204)
ALX1 (Homo sapiens, UniProt Q15699 118-204), sequence (Q15699 118-204): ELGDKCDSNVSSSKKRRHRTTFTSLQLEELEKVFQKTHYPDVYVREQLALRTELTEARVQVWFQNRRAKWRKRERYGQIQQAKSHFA

NKX2-5 (Homo sapiens, UniProt P52952 125-210), sequence (P52952 125-210): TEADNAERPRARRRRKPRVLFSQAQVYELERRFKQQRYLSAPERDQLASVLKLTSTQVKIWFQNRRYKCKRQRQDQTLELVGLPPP
NKX2-5 (Homo sapiens, UniProt P52952 125-210, R139K), sequence (P52952 125-210 R139K): as the sequence (P52952 125-210) above, with R15K counted along it
HOXB4 (Homo sapiens, UniProt P17483 148-234, V174I), sequence (P17483 148-234 V174I): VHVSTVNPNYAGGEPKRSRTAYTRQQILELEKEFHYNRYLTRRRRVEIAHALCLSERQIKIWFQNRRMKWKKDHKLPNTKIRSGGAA
HOXB4 (Homo sapiens, UniProt P17483 148-234), sequence (P17483 148-234): as the sequence (P17483 148-234 V174I) above, with I27V counted along it
SHOX, sequence (O15266 103-189): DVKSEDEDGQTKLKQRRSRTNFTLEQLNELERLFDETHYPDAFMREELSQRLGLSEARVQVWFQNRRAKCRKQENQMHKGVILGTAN
ALX1 (Homo sapiens, UniProt Q15699 118-204, L144R), sequence (Q15699 118-204 L144R): as the sequence (Q15699 118-204) above, with L27R counted along it
ALX1 (Homo sapiens, UniProt Q15699 118-204, L144V), sequence (Q15699 118-204 L144V): as the sequence (Q15699 118-204) above, with L27V counted along it
NKX3-2 (Homo sapiens, UniProt P78367 192-278, P234S), sequence (P78367 192-278 P234S): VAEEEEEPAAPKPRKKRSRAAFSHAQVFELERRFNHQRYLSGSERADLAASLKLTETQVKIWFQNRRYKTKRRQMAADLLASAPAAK
NKX3-2 (Homo sapiens, UniProt P78367 192-278), sequence (P78367 192-278): as the sequence (P78367 192-278 P234S) above, with S43P counted along it

In the case of CGGTCCAA, the binding signal (NKX2-5 [1]) is reported as 8.45 upbm affinity estimate (log intensity, higher = more binding, comparable within an allelic series), the binding signal (SHOX) is reported as 7.28 upbm affinity estimate (log intensity, higher = more binding, comparable within an allelic series) and the binding signal (NKX2-5 [2]) is reported as 8.42 upbm affinity estimate (log intensity, higher = more binding, comparable within an allelic series).

For ACGGCGGC, the binding signal (NKX2-5 [1]) was 9 upbm affinity estimate (log intensity, higher = more binding, comparable within an allelic series), the binding signal (HOXB4 [3]) was 7.36 upbm affinity estimate (log intensity, higher = more binding, comparable within an allelic series) and the binding signal (HOXB4 [4]) was 7.56 upbm affinity estimate (log intensity, higher = more binding, comparable within an allelic series). For the same sequence, the binding signal (NKX2-5 [2]) was 8.98 upbm affinity estimate (log intensity, higher = more binding, comparable within an allelic series).

GCACTTAA was tested, and the binding signal (NKX2-5 [1]) was 13.1 upbm affinity estimate (log intensity, higher = more binding, comparable within an allelic series), the binding signal (NKX2-4 [5]) was 12.6 upbm affinity estimate (log intensity, higher = more binding, comparable within an allelic series) and the binding signal (VENTX [6]) was 10.2 upbm affinity estimate (log intensity, higher = more binding, comparable within an allelic series). For the same sequence, the binding signal (VENTX [7]) was 10.9 upbm affinity estimate (log intensity, higher = more binding, comparable within an allelic series), the binding signal (NKX2-4 [8]) was 13 upbm affinity estimate (log intensity, higher = more binding, comparable within an allelic series) and the binding signal (VENTX [9]) was 10.3 upbm affinity estimate (log intensity, higher = more binding, comparable within an allelic series). For the same sequence, the binding signal (NKX2-4 [10]) was 12.5 upbm affinity estimate (log intensity, higher = more binding, comparable within an allelic series), the binding signal (NKX2-6 [11]) was 12 upbm affinity estimate (log intensity, higher = more binding, comparable within an allelic series) and the binding signal (NKX2-6 [12]) was 13.8 upbm affinity estimate (log intensity, higher = more binding, comparable within an allelic series). For the same sequence, the binding signal (NKX2-4 [13]) was 13.2 upbm affinity estimate (log intensity, higher = more binding, comparable within an allelic series), the binding signal (NKX2-6 [14]) was 11.6 upbm affinity estimate (log intensity, higher = more binding, comparable within an allelic series) and the binding signal (NKX3-2 [15]) was 12.9 upbm affinity estimate (log intensity, higher = more binding, comparable within an allelic series). For the same sequence, the binding signal (NKX2-5 [2]) was 13 upbm affinity estimate (log intensity, higher = more binding, comparable within an allelic series) and the binding signal (NKX3-2 [16]) was 13.1 upbm affinity estimate (log intensity, higher = more binding, comparable within an allelic series).

With CCAGCGCG the binding signal (NKX2-5 [1]) was 8.57 upbm affinity estimate (log intensity, higher = more binding, comparable within an allelic series) and the binding signal (NKX2-5 [2]) was 8.52 upbm affinity estimate (log intensity, higher = more binding, comparable within an allelic series).

For CTTAAGTA, the binding signal (NKX2-5 [1]) was 12.9 upbm affinity estimate (log intensity, higher = more binding, comparable within an allelic series), the binding signal (NKX2-4 [5]) was 12.6 upbm affinity estimate (log intensity, higher = more binding, comparable within an allelic series) and the binding signal (NKX2-4 [8]) was 12.9 upbm affinity estimate (log intensity, higher = more binding, comparable within an allelic series). For the same sequence, the binding signal (NKX2-4 [10]) was 12.5 upbm affinity estimate (log intensity, higher = more binding, comparable within an allelic series), the binding signal (NKX2-6 [11]) was 11.7 upbm affinity estimate (log intensity, higher = more binding, comparable within an allelic series) and the binding signal (ALX1 [17]) was 9.02 upbm affinity estimate (log intensity, higher = more binding, comparable within an allelic series). For the same sequence, the binding signal (NKX2-6 [12]) was 13.7 upbm affinity estimate (log intensity, higher = more binding, comparable within an allelic series), the binding signal (ALX1 [18]) was 8.85 upbm affinity estimate (log intensity, higher = more binding, comparable within an allelic series) and the binding signal (NKX2-4 [13]) was 13.1 upbm affinity estimate (log intensity, higher = more binding, comparable within an allelic series). For the same sequence, the binding signal (NKX2-6 [14]) was 10.9 upbm affinity estimate (log intensity, higher = more binding, comparable within an allelic series), the binding signal (ALX1 [19]) was 9.39 upbm affinity estimate (log intensity, higher = more binding, comparable within an allelic series) and the binding signal (NKX2-5 [2]) was 12.8 upbm affinity estimate (log intensity, higher = more binding, comparable within an allelic series).

In the case of CCGCGTCG, the binding signal (NKX2-5 [1]) is reported as 9.03 upbm affinity estimate (log intensity, higher = more binding, comparable within an allelic series), the binding signal (HOXB4 [3]) is reported as 7.75 upbm affinity estimate (log intensity, higher = more binding, comparable within an allelic series) and the binding signal (HOXB4 [4]) is reported as 7.36 upbm affinity estimate (log intensity, higher = more binding, comparable within an allelic series). The binding signal (NKX2-5 [2]) was 8.95 upbm affinity estimate (log intensity, higher = more binding, comparable within an allelic series).

In the case of CGGGCTCC, the binding signal (NKX2-5 [1]) is reported as 8.64 upbm affinity estimate (log intensity, higher = more binding, comparable within an allelic series), the binding signal (HOXB4 [3]) is reported as 6.66 upbm affinity estimate (log intensity, higher = more binding, comparable within an allelic series) and the binding signal (VENTX [6]) is reported as 7.54 upbm affinity estimate (log intensity, higher = more binding, comparable within an allelic series). For the same sequence, the binding signal (VENTX [7]) was 6.97 upbm affinity estimate (log intensity, higher = more binding, comparable within an allelic series), the binding signal (VENTX [9]) was 7.32 upbm affinity estimate (log intensity, higher = more binding, comparable within an allelic series) and the binding signal (HOXB4 [4]) was 6.92 upbm affinity estimate (log intensity, higher = more binding, comparable within an allelic series). The binding signal (NKX2-6 [12]) was 9.11 upbm affinity estimate (log intensity, higher = more binding, comparable within an allelic series), the binding signal (NKX2-6 [14]) was 9.07 upbm affinity estimate (log intensity, higher = more binding, comparable within an allelic series) and the binding signal (NKX2-5 [2]) was 8.58 upbm affinity estimate (log intensity, higher = more binding, comparable within an allelic series).

AATTAGCT was tested, and the binding signal (NKX2-5 [1]) was 10.5 upbm affinity estimate (log intensity, higher = more binding, comparable within an allelic series), the binding signal (SHOX) was 11.7 upbm affinity estimate (log intensity, higher = more binding, comparable within an allelic series) and the binding signal (VENTX [6]) was 11.7 upbm affinity estimate (log intensity, higher = more binding, comparable within an allelic series). The binding signal (VENTX [9]) was 11.4 upbm affinity estimate (log intensity, higher = more binding, comparable within an allelic series), the binding signal (ALX1 [17]) was 11.5 upbm affinity estimate (log intensity, higher = more binding, comparable within an allelic series) and the binding signal (ALX1 [18]) was 11.1 upbm affinity estimate (log intensity, higher = more binding, comparable within an allelic series). The binding signal (ALX1 [19]) was 12.1 upbm affinity estimate (log intensity, higher = more binding, comparable within an allelic series) and the binding signal (NKX2-5 [2]) was 10.6 upbm affinity estimate (log intensity, higher = more binding, comparable within an allelic series).

With CTACTTAA the binding signal (NKX2-5 [1]) was 12.4 upbm affinity estimate (log intensity, higher = more binding, comparable within an allelic series), the binding signal (NKX2-4 [5]) was 12.5 upbm affinity estimate (log intensity, higher = more binding, comparable within an allelic series) and the binding signal (NKX2-4 [8]) was 12.9 upbm affinity estimate (log intensity, higher = more binding, comparable within an allelic series). The binding signal (NKX2-4 [10]) was 12.4 upbm affinity estimate (log intensity, higher = more binding, comparable within an allelic series), the binding signal (NKX2-6 [11]) was 11.5 upbm affinity estimate (log intensity, higher = more binding, comparable within an allelic series) and the binding signal (NKX2-6 [12]) was 13.6 upbm affinity estimate (log intensity, higher = more binding, comparable within an allelic series). For the same sequence, the binding signal (NKX2-4 [13]) was 13 upbm affinity estimate (log intensity, higher = more binding, comparable within an allelic series), the binding signal (NKX2-6 [14]) was 10.6 upbm affinity estimate (log intensity, higher = more binding, comparable within an allelic series) and the binding signal (NKX2-5 [2]) was 12.3 upbm affinity estimate (log intensity, higher = more binding, comparable within an allelic series).
